Results reported in PubChem BioAssay (NCATS).
Results filed as inconclusive are left out. Entries that show only a call come without a potency. Values without a mark were called inactive. Calls of active or inactive are those of the source. Calls come from the whole dose curve; as a rule, active = well fitted inhibition curve with a large enough effect; inconclusive = small, poorly fitted or top-dose-only effect; inactive = no such curve, though single readings can be large or run the other way. *1 amine or outer side, *2 acyl side, *3 side chain or, on linkers, in order; H or OH if unused. Where a SMILES comes first, the peptide text is derived from it. Bridges are numbered along the chain shown (N, C = ends). [ ]: non-standard residue; d: D form. The star is where a group is joined. pTerphenylCO(4''-OnC5H11) = CCCCCOc1ccc(-c2ccc(-c3ccc(C(=O)*)cc3)cc2)cc1; Orn(4R-OH,5R-OH) = O=C([C@H](C[C@@H](O)[C@@H](O)N[*:3])N[*:1])[*:2]; hTyr(3S-OH,4S-OH) = N[C@H](C(=O)O)[C@H](O)[C@@H](O)c1ccc(O)cc1; Pro(3S-OH,4S-Me) = C[C@H]1CN[C@H](C(=O)O)[C@H]1O; Hyp = O=C(O)[C@@H]1C[C@@H](O)CN1

Tests used:
[1] = test system: Zika virus NS2B-NS3 protease (unlinked complex); experiment: Primary screen GU Rhodamine qHTS for Zika virus inhibitors: Unlinked NS2B-NS3 protease assay (AID 1347159); note: nearly all actives have a fitted effect of over 60% in size
Method in brief: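 Percent inhibition derives from the 15-min fluorescence change (ex 480, em 540 nm), normalized to no-enzyme and no-inhibitor wells. Reactions contained 25 nM NS2B-NS3 complex and 1.5 microM substrate in 10 mM Tris-HCl pH 8.0.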

[2] = test system: Zika virus NS2B-NS3 protease (linked construct); experiment: Primary screen NINDS Rhodamine qHTS for Zika virus inhibitors (AID 1347160); note: nearly all actives have a fitted effect of over 55% in size
Method in brief: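 In 10 mM Tris-HCl pH 8.0 containing 0.01% Tween 20, linked NS2B-NS3 protease (25 nM final) is exposed to test compounds for 15 min. Cleavage of 1.5 microM Rhodamine110 substrate is tracked by fluorescence over 15 min.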
Potency is the fitted concentration of half-maximal effect.

Row | Structure (SMILES) | Potency [1] | Potency [2] | activity change, negative = inhibition [1] | activity change, negative = inhibition [2]
1 | COc1cccc(-c2cc(F)ccc2C2Cc3nc(N)nc(C)c3C(=O)N2)n1 (stereo unspecified) | inactive | inactive |  | 
2 | O=C(Nc1cccnc1)c1cc(-c2ccnc(F)c2)ccc1OCc1ccccc1 | inactive | inactive |  | 
3 | CCCC(CCC)C(=O)Nc1ccn([C@@H]2O[C@H](CO)[C@@H](O)C2(F)F)c(=O)n1 | inactive | inactive |  | 
4 | C[C@@]12C(=O)N(c3ccc(C(=O)Nc4cccc5cccnc45)cc3)C(=O)[C@@H]1[C@@H]1C=C[C@H]2C1 | inactive | inactive |  | 
5 | C=C1C(=O)O[C@@H]2C=C(COC(C)=O)CC/C=C(\CO)CC[C@@H]12 | inactive | inactive |  | 
6 | Fc1ccc(-c2nc(-c3c(F)cccc3F)[nH]c2-c2ccncc2)cc1 | inactive | inactive |  | 
7 | CCOc1cccc(NC(=O)c2ccc(N3CCCC3)c(C(F)(F)F)c2)c1 | inactive | inactive |  | 
8 | COc1ccc(CCN(C)CCCOc2nsc(-c3ccccc3)n2)cc1OC | inactive | inactive |  | 
9 | O=C(NO)c1ccc(CC(=O)N(CCO)c2ccccc2)cc1 | inactive | inactive |  | 
10 | C[C@@H](NC(=O)c1ccc(C#Cc2cccc(F)c2)cn1)C(C)(C)O | inactive | inactive |  | 
11 | COc1cc(/C=C2\CCCN([C@@H](C)c3ccc(F)cc3)C2=O)ccc1-n1cnc(C)c1 | inactive | inactive |  | 
12 | CCOc1ccc(CCNC(=O)c2cc3sc(Cl)cc3n2C)cc1OCC | inactive | inactive |  | 
13 | N#Cc1cnc2c(Cl)cc(NCc3cn(CCN4CCCCCC4)nn3)cc2c1Nc1ccc(F)c(Cl)c1 | inactive | inactive |  | 
14 | CCCOc1ccc(CCc2nc3cc(-c4c(C)noc4C)ccc3n2CCN2CCOCC2)cc1 | inactive | inactive |  | 
15 | NCC(CNc1nc(Nc2cccc(NC(=O)N3CCCC3)c2)ncc1I)C(=O)c1cccs1 (stereo unspecified) | inactive | inactive |  | 
16 | CC(=O)O[C@@H]1[C@@H](OC(C)=O)[C@H](C)O[C@@H](O[C@H]2[C@@H]3C=CO[C@@H](O[C@@H]4O[C@H](CO)[C@@H](O)[C@H](O)[C@H]4O)[C@@H]3[C@@]3(CO)O[C@@H]23)[C@@H]1OC(=O)/C=C/c1ccccc1 | inactive | inactive |  | 
17 | CCCCCOc1ccc(-c2ccc(-c3ccc(C(=O)N[C@H]4C[C@@H](O)[C@@H](O)NC(=O)[C@@H]5[C@@H](O)[C@@H](C)CN5C(=O)[C@H]([C@@H](C)O)NC(=O)[C@H]([C@H](O)[C@@H](O)c5ccc(O)cc5)NC(=O)[C@@H]5C[C@@H](O)CN5C(=O)[C@H]([C@@H](C)O)NC4=O)cc3)cc2)cc1 ({pTerphenylCO(4''-OnC5H11)}-[Orn(4R-OH,5R-OH)]T[Hyp][hTyr(3S-OH,4S-OH)]T[Pro(3S-OH,4S-Me)]; lactam 1-C) | 31.6 µM (active) | inactive |  | 
18 | C=C[C@]1(C)C[C@H](O)[C@H]2C(=C)C(=O)O[C@@H]2[C@H]1C(=C)CO | inactive | inactive |  | 
19 | CCOc1ccc(Cc2nc(-c3c(C)nc4ccccn34)cs2)cc1 | inactive | inactive |  | 
20 | COC1C=C(C)C(O)(CO)C2(C)CCCC(C)(C)C12 (stereo unspecified) | inactive | inactive |  | 
21 | CCN(CC)CCCS(=O)(=O)N[C@H](CCc1ccccc1)c1nc(Cc2ccc(Br)cc2)no1 | inactive | inactive |  | 
22 | O=c1cc(OCc2ccc(F)cc2)ccn1-c1ccc(OCCN2CCCC2)cc1 | inactive | inactive |  | 
23 | CC[C@H]1CN(c2nc(N)c(C(N)=O)nc2Cl)CCN1C1CCN(Cc2ccc(Cl)cc2)CC1 | inactive | inactive |  | 

Row | Structure (SMILES) | Potency [1] | Potency [2] | activity change, negative = inhibition [1] | activity change, negative = inhibition [2]
24 | O=C(NCCN1CCC(n2c(=O)[nH]c3ccccc32)CC1)c1ccc2ccccc2c1 | inactive | inactive |  | 
25 | C=CC(=O)N1CCN(C(=O)CNc2cc(-c3ccccc3Cl)c(Cl)cc2OC)CC1 | inactive | inactive |  | 
26 | COc1ccc(CNCc2cccc3ccccc23)cc1 | inactive | inactive |  | 
27 | O=C(NC[C@H](O)CN1CCc2ccccc2C1)c1ccnc(NC2CCC2)c1 | inactive | inactive |  | 
28 | CC[C@H](C)/C=C(C)/C=C/C1=CC2=C(Cl)C(=O)[C@](C)(O)[C@H](OC(C)=O)[C@H]2CO1 | 10 µM (active) | 11.2 µM (active) |  | 
29 | COc1ccc(C#Cc2ccc(C(=O)N3CCC[C@@H](O)C3)c(F)c2)cc1 | inactive | inactive |  | 
30 | Cc1cc(C(=O)Nc2cc(Nc3ccc4c(/C=C/c5ccccn5)n[nH]c4c3)ccc2F)n(C)n1 | inactive | inactive |  | 
31 | COc1cc2ncnc(Nc3ccc(O)c(Br)c3)c2cc1OC | inactive | inactive |  | 
32 | COC1CC(O[C@H]2CC[C@]3(C)C4CC[C@@]5(C)C(=O)[C@]4(CC[C@@H]3C2)CC[C@@H]5C2=CC(=O)OC2)OC(C)C1OC1OC(COC2OC(CO)C(O)C(O)C2O)C(O)C(O)C1O (stereo partly specified) | inactive | inactive |  | 
33 | COc1ccccc1C(=O)Nc1cc2c(cc1N1CCCC1)n(C)c(=O)n2C | inactive | inactive |  | 
34 | COc1cc2c(cc1-c1c(C)noc1C)ncc1[nH]c(=O)n(C(C)c3ccccn3)c12 (stereo unspecified) | inactive | inactive |  | 
35 | C=C1C(=O)O[C@H]2CC(=C)[C@H]3CC[C@@](C)(O)[C@@H]3CC12 (stereo partly specified) | 11.2 µM (active) | inactive |  | 
36 | CN(C)[C@@H]1CCc2[nH]c3ccc(NC(=O)c4ccc(F)cc4)cc3c2C1 | inactive | inactive |  | 
37 | CC[C@H]1OC(=O)[C@H](C)[C@@H](O[C@H]2C[C@@](C)(OC)[C@@H](O)[C@H](C)O2)[C@H](C)[C@@H](O[C@H]2O[C@H](C)C[C@H](N(C)C)[C@H]2O)[C@](C)(O)C[C@@H](C)C(=O)[C@H](C)[C@@H](O)[C@]1(C)O | inactive | inactive |  | 
38 | CC(=O)Nc1nc(C)c(-c2nc(N3CCCC(O)C3)no2)s1 (stereo unspecified) | inactive | inactive |  | 
39 | CCn1c(-c2nonc2N)nc2c(C#CC(C)(C)O)ncc(OCC3CCCNC3)c21 (stereo unspecified) | inactive | inactive |  | 
40 | CC(C)OC(=O)N1CCC(Oc2ncnc3c2cnn3-c2ccc(S(C)(=O)=O)cc2F)CC1 | inactive | inactive |  | 
41 | O=C(O)CCc1nccc2c1[nH]c1ccccc12 | inactive | inactive |  | 
42 | c1cc(NCCc2c[nH]c3ccccc23)cc(Nc2ccncc2)c1 | inactive | inactive |  | 
43 | OC(c1ccc(-c2ccc(CN3CCN(Cc4ccncc4)CC3)cc2)c(F)c1)(C(F)(F)F)C(F)(F)F | inactive | inactive |  | 
44 | c1ccc(-c2ccc(CNc3nc(-c4ccccn4)nnc3-c3ccccc3)cc2)cc1 | inactive | inactive |  | 
45 | CC1(C)Oc2ncnc(N)c2N=C1c1ccc(C23CCC(CC(=O)O)(CC2)CC3)cc1 | 50.1 µM (active) | inactive |  | 
46 | CC(=O)O[C@H]1CC(C)(C)CC2[C@]13CO[C@@]21CCC2[C@@]4(C)CC[C@H](O[C@@H]5OC[C@H](O[C@@H]6O[C@H](CO)[C@@H](O)[C@H](O)[C@H]6O[C@@H]6OC[C@@H](O[C@@H]7O[C@H](CO)[C@@H](O)[C@H](O)[C@H]7O)[C@H](O)[C@H]6O)[C@H](O)[C@H]5O[C@@H]5O[C@H](CO)[C@@H](O)[C@H](O)[C@H]5O)[C@@](C)(CO)C4CC[C@@]2(C)[C@]1(C)C[C@H]3O (stereo partly specified) |  |  | 0.509% [at 19.1 µM] | -9.67% [at 10.7 µM]

Row | Structure (SMILES) | Potency [1] | Potency [2] | activity change, negative = inhibition [1] | activity change, negative = inhibition [2]
47 | O=C(Nc1ccc(-c2ccnc(Nc3ccc(N4CCOCC4)cc3)n2)cc1)C1CCCN1 (stereo unspecified) | inactive | inactive |  | 
48 | C=C1C(=O)O[C@@H]2/C=C(\C)CC/C=C(\C)CC[C@@H]12 | inactive | inactive |  | 
49 | Cc1[nH]c2ccccc2c1CCNC(=O)c1cccs1 | inactive | inactive |  | 
50 | CCCC(CCC)C(=O)NCc1ccc2c(cnn2-c2ccccc2OC)c1 | inactive | inactive |  | 
51 | CN(C)CCn1cc(-c2ccc(F)cc2)c(-n2cccc2)n1 | inactive | inactive |  | 
52 | COc1ccc(C2(CNC(=O)c3ccc(NC(=O)c4ccco4)cc3)CCOCC2)cc1 | inactive | inactive |  | 
53 | COc1cc2nc(C3CC3)nc(N3CCN(c4ccccc4OC)CC3)c2cc1OC | inactive | inactive |  | 
54 | CC#CCn1c(N2CCCC(N)C2)nc2c1c(=O)n(Cc1nc(C)c3ccccc3n1)c(=O)n2C (stereo unspecified) | inactive | inactive |  | 
55 | CC1CCCC[C@H]2C(=O)C=C[C@H](O)[C@@H]2CC(=O)O1 (stereo partly specified) | inactive | inactive |  | 
56 | COc1ccc2c(c1)C(C(=O)N(Cc1ccc(N(C)C)cc1)c1ccc(C(C)C)cc1)CCC2 (stereo unspecified) | inactive | inactive |  | 
57 | O=C(Nc1ccnc(NC(=O)C2CC2)c1)c1c(Cl)cccc1Cl | inactive | inactive |  | 
58 | C=C1CC[C@@H]2[C@](C)(CO)[C@H](O)CC[C@@]2(C)[C@@H]1CC(=O)C1=CCOC1=O | inactive | inactive |  | 
59 | Fc1ccc(N2CCN(CCC3OCCc4ccccc43)CC2)cc1 (stereo unspecified) | inactive | inactive |  | 
60 | CC(C)/C=C1\NC(=O)C(C(C)C)n2c1nc1ccccc1c2=O (stereo unspecified) | inactive | inactive |  | 
61 | CCCc1cc2c(N3CCN(C4=NCC(C)(C)S4)CC3)ncnc2s1 | inactive | inactive |  | 
62 | COc1ccccc1-c1ccc(-c2cn(C(=O)N3CCCCC3Cc3ccccc3)nn2)cc1 (stereo unspecified) | inactive | inactive |  | 
63 | COC(=O)C(Cc1ccc(OCCn2c(=O)sc3cc(C(=O)c4ccccc4)ccc32)cc1)C(=O)OC | inactive | inactive |  | 
64 | CC(C)(C)c1ccc(NC(=O)N2CCN(c3ncccc3Cl)CC2)cc1 | inactive | inactive |  | 
65 | Cc1c(C(=O)NCc2cccnc2)nn(-c2ccc(Cl)cc2Cl)c1-c1ccc(Cl)cc1 | inactive | inactive |  | 
66 | CC1(C)CC[C@]2(C(=O)O)[C@H](O)C[C@]3(C)C(=CCC4[C@@]5(C)CC[C@H](O[C@@H]6O[C@H](CO[C@@H]7OC[C@H](O)[C@H](O)[C@H]7O[C@@H]7OC[C@H](O)[C@H](O)[C@H]7O)[C@@H](O)[C@H](O)[C@H]6O)C(C)(C)C5CC[C@]43C)[C@@H]2C1 (stereo partly specified) | inactive | inactive |  | 
67 | COc1ccc(NC(=O)C2C[C@H](C)CC[C@H]2C(C)C)cc1 (stereo partly specified) | inactive | inactive |  | 
68 | COC1CCN(c2cccc(-c3cc(NC(C)=O)nc(-n4nc(C)cc4C)n3)n2)CC1 | inactive | inactive |  | 
